Compound activity (PubChem)
Most compounds without a hit are left out; they make up all but 4.2% or so of the library.
ALOX12 inh = Primary qHTS assay for inhibitors of human arachidonate 12S-lipoxygenase (ALOX12): Round 2. Polyunsaturated fatty acid lipoxygenase ALOX12 (Homo sapiens), P18054. Potency, µM (top dose mostly 108 µM), for inactives: top-dose activity change, negative = inhibition, usual class: inhibitors. actives 1.1% (n = 580,000). AID 1671190, 2021. purified 12hLO, xylenol orange hydroperoxide absorbance
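Hydroperoxide product was detected by ferrous iron/xylenol orange as the 573 to 405 nm absorbance ratio. Arachidonic acid at 40 uM (final) was turned over for 30 min at room temperature by 150 nM human 12hLO, pH 7.0 Hepes buffer, after 15 min compound preincubation.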
VDR inh = Inhibitors of the vitamin D receptor (VDR): qHTS | VDR-SRC2-3 peptide fluorescence polarization, 2 h | Potency, µM, without a hit: max response, negative = inhibition, usual class: inhibitors | actives 0.93% (n = 400,000) | AID 504847, 2011
Target sequence (P11473 whole entry, looked up): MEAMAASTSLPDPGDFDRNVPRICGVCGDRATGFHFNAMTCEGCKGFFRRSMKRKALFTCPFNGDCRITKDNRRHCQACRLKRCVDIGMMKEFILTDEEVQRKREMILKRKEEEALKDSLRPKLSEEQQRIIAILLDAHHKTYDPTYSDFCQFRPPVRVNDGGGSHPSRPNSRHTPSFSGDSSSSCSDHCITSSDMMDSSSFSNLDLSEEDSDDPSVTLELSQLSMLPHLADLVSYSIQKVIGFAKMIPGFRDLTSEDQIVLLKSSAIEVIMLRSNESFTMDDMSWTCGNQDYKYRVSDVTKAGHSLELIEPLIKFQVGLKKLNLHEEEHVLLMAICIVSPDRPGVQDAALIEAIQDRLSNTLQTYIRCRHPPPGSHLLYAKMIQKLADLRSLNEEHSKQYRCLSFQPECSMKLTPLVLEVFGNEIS
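After 23 nl compound addition and a short centrifugation, plates sat for 2 hours at ambient temperature; polarization of fluorescence then indicated loss of VDR binding to peptide SRC2-3.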
Sfp inh = qHTS Assay for Inhibitors of Bacillus subtilis Sfp phosphopantetheinyl transferase (PPTase); 4'-phosphopantetheinyl transferase ffp (Bacillus subtilis), Q9F4F7; Biochemical Sfp PPTase activity, qHTS; Potency, µM, for inactives: largest response in the series, negative = inhibition, hits mostly inhibitors; actives 3.5% (n = 310,000); AID 1490, 2009;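 further: the enzyme is Sfp with the accession as filed and its product quenches rhodamine fluorescence; 0% = enzyme reaction without inhibitor and -100% = no enzyme wells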
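Reaction rates are the 30-min fluorescence difference (ex 525, em 598 nm) in wells containing 15 nM Sfp, 5 uM rhodamine-CoA and 12.5 uM BHQ-2-YbbR at pH 7.6 with 10 mM MgCl2.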
PLK1 PBD inh = qHTS for Inhibitors of PLK1-PDB (polo-like kinase 1 - polo-box domain): Primary Screen; Serine/threonine-protein kinase PLK1 (Homo sapiens), P53350; Plk1 PBD binding of FITC phosphopeptide, fluorescence polarization; Potency, µM, without a hit: max response, negative = inhibition, usual class: inhibitors; AID 720504, 2013; actives 2.8% (n = 360,000); further: series mostly up to about 57 µM; nearly all actives have a fitted effect of over 65% in size
* hit, by the source's call; ? = inconclusive; nt = no result shown; [ ] = dose if it differs, or a comment. The call rests on the fitted dose curve; in most records, active means well fitted curve in the direction sought with a large enough effect; inconclusive means small, poorly fitted or top-dose-only effect, or another doubt; inactive means no such curve, though single readings can be large; an effect the other way counts as inactive or inconclusive. Unless noted, on the % scale 0 is the no-effect control and ±100 the full control effect; potency means the concentration at half of the fitted maximal effect.

SMILES | ALOX12 inh | VDR inh | Sfp inh | PLK1 PBD inh
c1nc(SSc2ncnc3nc[nH]c23)c2[nH]cnc2n1 | ? | 25µM* | nt | 0.84µM*
CCOC(=O)C1=NNC(C(=O)OCC)C1c1ccccc1 (stereo not given) | ? | -8% | nt | -8%
O=C(Nc1nc(-c2ccccc2)cs1)c1ccccc1NS(=O)(=O)c1ccc(F)cc1 | ? | -11% | -3% | 27µM*
CC1CN(S(=O)(=O)c2ccc(C(=O)Nc3ccc(S(=O)(=O)N4CCOCC4)cc3)cc2)CC(C)O1 (stereo not given) | 0% | 3% | 11% | -4%
COc1cc(NC(=O)c2ccc3c(c2)NC(=O)CS3)c(OC)cc1Cl | -32% | nt | nt | nt
CC(=C\c1ccccc1)/C=C1/SC(=O)N(CCCC(=O)Nc2ccc(C(=O)O)cc2)C1=O | -4% | -1% | 17% | -13%
FC(F)(F)c1ccc(/C=N/n2c(C3CCCCC3)n[nH]c2=S)cc1 | ? | 3% | -4% | ?
COc1ccc2nc(C)cc(N/N=C/c3cccc(OC)c3O)c2c1 | ? | 12% | ? | 0%
COc1ccc2cc(C(=O)/C=C/c3cc(OC)c(O)c(OC)c3)ccc2c1 | ? | -21% | -30% | 1%
COC(=O)c1cc(-c2ccccc2)sc1N | ? | ? | 40µM* | 21µM*
Clc1ccc(C2=NNC(=NCC3CCCO3)SC2)cc1 (stereo not given) | ? | ? | -17% | ?
COc1ccc(CN2CCOc3nc(-c4cccc(NC(C)=O)c4)ncc3C2=O)cc1 | 9%[176 µM] | nt | nt | nt
O=C(NCC(c1ccco1)N1CCc2ccccc2C1)c1cccc([N+](=O)[O-])c1 (stereo not given) | ? | -19% | nt | -2%
CCCC[N+](CCCC)(CCCC)CCCC | 11µM* | nt | nt | nt
COc1ccc(C(=O)N2CCC3(CCCN(c4ccc(-c5ccccc5)cc4)C3)CC2)cc1 | ? | ? | -2% | nt
COc1cc(CNCc2ccccn2)ccc1OCc1c(Cl)cccc1Cl | 2%[57.4 µM] | 14% | 40µM* | 4%
CCCCN(C)C(=O)c1ccc(S(=O)(=O)N2CCOCC2)cc1 | -4% | 1% | 27% | -11%
CN(C(=O)CSc1nc(N2CCOCC2)c2c(c1C#N)CCCC2)c1ccccc1 | -17% | nt | nt | nt
Cc1[nH]n(-c2ccccc2)c(=O)c1C(C[N+](=O)[O-])c1ccc(Cl)cc1 (stereo not given) | ? | ? | -6% | 12µM*
Oc1ccc(Br)cc1/C=N/N1CCN(Cc2cccc3ccccc23)CC1 | 18% | -1% | -2% | -2%
CC1=NN(C(N)=S)C(=O)C1N=Nc1ccc(Cl)cc1 (stereo not given) | 0% | ? | -5% | 13µM*
CC(=O)Oc1ccccc1N(C(C)=O)S(=O)(=O)c1ccc2ccccc2c1 | 0% | -19% | 0% | ?
CCOC(=O)/C(C#N)=C/c1cc2ccccc2nc1N1CCCCC1 | -13% | -19% | -15% | -22%
COC(=O)C1=C(C)NC(=O)NC1c1ccc(N2CCC(c3ccccc3)=N2)cc1 (stereo not given) | -18% | ? | -14% | 27µM*
CC(C)(C)OC(=O)N/N=C/c1cccn1-c1ccc([N+](=O)[O-])cc1 | 210% | -4% | 10% | -4%
SMILES | ALOX12 inh | VDR inh | Sfp inh | PLK1 PBD inh
CN(C)c1ccc(N/C=C/C(=O)C(C)(C)C)cc1 | ? | 16µM* | 50µM* | -3%
C[S+](=O)([O-])N1CC2(CCN(Cc3ccc(Cl)cc3)C2)Cc2ccccc21 (stereo not given) | 45µM* | nt | nt | nt
O=C(NC1CC1)c1ccc(NC(=O)C2CCCC2)cc1 | 6% | -13% | nt | -3%
CC(=O)C1=C(C)N(Cc2ccc(F)cc2)C(=S)NC1c1ccc(Br)cc1 (stereo not given) | 35µM* | nt | nt | nt
Cc1ccc(/C=C/C(=O)Nc2cccc(S(=O)(=O)N3CCOCC3)c2)o1 | -26% | -9% | 13µM* | -15%
Cc1nc(NS(=O)(=O)c2ccccc2)sc1NC(=O)Nc1ccccc1 | ? | -22% | 45µM* | -28%
C=C(C)COc1ccc(-c2nc(N)nc(C)c2Oc2ccccc2OC)c(O)c1 | 0% | -9% | 12% | -8%
COc1ccc(CCNC(=O)CCn2cccc2)cc1OC | 0% | 11% | 17% | -1%
COc1ccc(NS(=O)(=O)c2ccc3[nH]c4c(c3c2)CCCC4)c(OC)c1 | -10% | 19% | nt | nt
CCOC(=O)c1c(-c2ccc(C)o2)csc1NC(=S)NC(=O)c1ccccc1Br | 2% | -5% | 3.5µM* | -16%
Cc1cccc(OCCn2c(=S)[nH]c3ccccc32)c1 | ? | ? | 6.3µM* | 6µM*
COc1ccc(C2CC(c3cccs3)=NN2C(=S)Nc2ccccc2)cc1OC (stereo not given) | 2% | -8% | 3% | -5%
CN1CCN(C(=S)Nc2ccc(S(N)(=O)=O)cc2)CC1 | -15% | -16% | 22µM* | 27µM*
CCN1CC(CNC(=O)CC2c3ccccc3CCc3ccccc32)CC1=O (stereo not given) | 22% | nt | nt | nt
COc1ccc(CC(=O)n2[nH]c(=O)c3ccccc3c2=O)cc1OC | 138% | 5% | -1% | -3%
CCOc1ccc(CCNC(=O)c2ccc(CS(=O)Cc3cccc(Cl)c3)o2)cc1 (stereo not given) | 1% | ? | 19% | 27µM*
CCOC(=O)c1oc2nc3c(cc2c1N)CCCC3 | 51% | 13% | 5% | 1%
O=C(O)CSc1c(-c2cccs2)[nH]c2ccccc12 | ? | ? | 0% | 27µM*
CC1CC(C)CN(CCCNC(=O)c2ccc3c(c2)NC(=O)CS3)C1 (stereo not given) | -25% | -2% | 10% | 30µM*
CC(Cc1n[nH]c(=S)n1N)c1ccccc1 (stereo not given) | 0% | -6% | 56µM* | 27µM*
CCCCc1nnc(NC(=O)CSc2nc(O)c(Cc3ccccc3)c(=O)[nH]2)s1 | -3% | -3% | 1% | 27µM*
COc1ccc(C(=O)NC(=S)Nc2ccccc2[N+](=O)[O-])cc1OC | ? | 5% | 89µM* | -11%
S=c1sscc1-c1ccccc1 | 5.6µM* | -7% | nt | ?
O=C(Nc1cccc(Cl)c1)OCc1cnc(Cl)s1 | 25µM* | 7% | 16% | -6%
O=C(NCCCCNC(=O)c1cccs1)c1cccs1 | -10% | 3% | 20% | -6%
Cc1cc2c(NC(=O)Nc3ccc(F)cc3)cccc2nn1 | ? | 25% | 35µM* | -4%
Cc1cc(N)c2cc(NC(=O)/C=C/c3ccccc3Cl)ccc2n1 | nt | 43% | 25µM* | -5%
O=C(CCN1C(=O)/C(=C\C=C\c2ccccc2)SC1=S)Nc1ccccc1C(=O)O | ? | ? | 21% | 30µM*
CCOC(=O)c1sc(NC(=O)CSc2nc(C)cc(C)n2)c(C#N)c1C | -4% | 8% | -1% | -11%
CCC(=O)N(C)CCc1cc2c(c(OC)c1/C=N/NC(=O)c1ccc(Br)cc1)OCO2 | -2% | ? | 2% | 24µM*
